E coli RNAP = E. coli RNAP inhibitors, biochemical. actives 0.2% (n = 62,000). E. coli RNA polymerase, fluorescence transcription assay. inhibition, %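 (tested at 10 µM)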. DNA-directed RNA polymerase subunit beta (Escherichia coli (strain K12)), P0A8V2; in the data active = inhibition above about 20%;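 also: 0% = enzyme without compound and 100% = no enzyme blank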
HePTP inh = inhibitors of human HePTP phosphatase, primary screen, biochemical, absorbance, leukemia target | recombinant HePTP phosphatase activity, OD absorbance | inhibition, % at 20 µM | actives 0.64% (n = 110,000) | Tyrosine-protein phosphatase non-receptor type 7 (Homo sapiens), P35236; in the data active = inhibition above about 50%;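 also: plate controls were vehicle for no effect and reference inhibitor for full effect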
MT1-MMP txn act = MT1-MMP promoter reporter activation – cell-based, luciferase luminescence, primary screen. HT1080 MT1-MMP promoter luciferase reporter, overnight; hits give high values. activation factor at 10 µM. actives 0.16% (n = 86,000);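 active = activation factor of at least 2 for MT1-MMP transcription at 10 µM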
TNAP act DEA = human TNAP enzyme activators, primary screen, biochemical, luminescent, intermediate phosphate acceptor level. purified TNAP, CDP-star luminescence, 100 mM DEA, 30 min; hits give high values; scale: 0 levamisole-inhibited, 1 vehicle-only enzyme. AID 813, 2007. activation factor at 20 µM. 64,000 tested, under 10 active;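 active = activation factor of at least 2 at 20 µM, relative to controls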
Smad3 inh = Smad3/FoxH1 peptide binding inhibitors, primary screen, biochemical, TR-FRET. Mothers against decapentaplegic homolog 3 (Homo sapiens), P84022. TR-FRET Smad3/Dy647-FoxH1 peptide binding, europium anti-His. inhibition, % at 25 µM. actives 0.29% (n = 88,000);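 active = compounds that reduce the energy-transfer binding signal between the protein and its labelled peptide by more than half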;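 also: 0% = Smad3 plus labelled peptide maximal FRET and 100% = peptide-only background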
Target sequence (P84022 whole entry, looked up): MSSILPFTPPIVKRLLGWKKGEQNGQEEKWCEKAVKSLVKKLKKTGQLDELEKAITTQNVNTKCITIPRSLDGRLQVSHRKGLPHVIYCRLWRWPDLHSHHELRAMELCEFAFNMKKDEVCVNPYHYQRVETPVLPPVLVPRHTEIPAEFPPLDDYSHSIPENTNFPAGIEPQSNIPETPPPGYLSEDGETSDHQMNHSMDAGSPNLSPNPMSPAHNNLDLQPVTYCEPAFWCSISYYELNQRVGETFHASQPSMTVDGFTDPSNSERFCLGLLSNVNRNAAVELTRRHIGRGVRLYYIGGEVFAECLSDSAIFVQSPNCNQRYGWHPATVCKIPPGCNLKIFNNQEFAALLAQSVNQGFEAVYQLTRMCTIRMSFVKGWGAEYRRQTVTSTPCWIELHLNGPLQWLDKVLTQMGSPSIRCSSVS
Active calls of the source: *; x = no result given. An excerpt weighted towards active compounds, which were near 0.8% of everything screened.

SMILES | E coli RNAP | HePTP inh | MT1-MMP txn act | TNAP act DEA | Smad3 inh
CC(=O)Oc1ccccc1/C=C1\C=C(c2ccc(C)cc2)OC1=O | x | -13 | x | x | x
O=C(N/N=C\c1cc(I)ccc1O)c1ccc(Br)cc1 | x | 103* | x | x | x
O=C1NC(=S)NC(=O)C1=Cc1ccc(OCc2ccc3ccccc3c2)c(Br)c1 | x | 52* | x | x | x
CCCC(=Nc1cccc([N+](=O)[O-])c1)C1=C(O)CC(C)(C)CC1=O | x | 61* | x | x | x
CS(=O)(=O)c1sc2nc(-c3cccs3)cc(-c3ccccc3)c2c1N | -2 | 0 | 2.2* | 0.9 | 12
CC(C)(C)C1(C)OC(O)(C(Cl)(Cl)Cl)CC1=O (centres undefined) | x | 103* | x | x | x
C=CCN1C(=O)/C(=C\c2ccc(-c3ccc([N+](=O)[O-])cc3)o2)C(=O)NC1=S | x | 102* | x | x | x
O=C(O)c1cc(-c2ccc(/C=N/n3cnnc3)o2)ccc1O | x | 103* | x | x | x
Cc1cccc(OCC(O)CN2C(=O)NC(C)(C)C2=O)c1 (centres undefined) | x | 104* | x | x | x
CCCCNC(=O)C1CCN(Cc2ccc(OCc3ccccc3)cc2)CC1 | x | x | 2* | x | -2
N/C(=N\OC(=O)c1ccco1)c1ccccc1 | x | x | 2* | x | 25
CCOc1ccc(C(=O)Nc2ccc3oc(-c4ccccc4F)nc3c2)cc1Cl | x | 3 | x | x | x
O=C(O)C1Nc2c(C(=O)N3CCOCC3)cccc2C2C=CCC12 (centres undefined) | 10 | 25 | 1.3 | 0.8 | 30
COc1ccc(N=C2NC(=O)/C(=C/c3ccc(N(C)C)cc3)S2)cc1 | x | -3 | x | x | x
COC(=O)c1c(NC(=O)CCCC(=O)O)sc2c1CCC2 | x | x | 2.1* | x | 6
Cc1ccc(S(=O)(=O)N/N=C/c2ccccc2C(F)(F)F)cc1 | x | -6 | x | x | x
Cc1cc(C)nc(Sc2c(C)nn(-c3ccccc3)c2C)n1 | 6 | 11 | 1.1 | 0.9 | -9
CCN(C)c1ccc(C=C2C(=O)NC(=O)NC2=O)cc1 | x | -4 | x | x | x
CC1CC(C)CN(C(=O)/C=C/c2ccc3c(c2)OCO3)C1 (centres undefined) | x | 14 | x | x | x
O=C1c2ccccc2C(=O)c2c(Nc3cc4c5c(ccc6c7ccc8c9c(cc(Nc%10cccc%11c%10C(=O)c%10ccccc%10C%11=O)c(c3c56)c97)-c3ccccc3C8=O)C(=O)c3ccccc3-4)cccc21 | x | x | x | x | 73*
NCOC(=O)Cc1ccc(Br)cc1 | x | x | x | x | 73*
Cc1nnc(NC(=O)c2cc(-c3cccs3)nc3ccccc23)s1 | x | 102* | x | x | x
Cc1cc(N/C=C/C(=O)c2ccc(Br)cc2)no1 | x | x | 1.7 | x | 13
O=C(O)c1cc(-c2cccs2)nc2ccccc12 | x | 92* | x | x | x
CC(=O)c1cccc(NC(=O)c2ccc(OCc3ccccc3)cc2)c1 | x | 4 | x | x | x
SMILES | E coli RNAP | HePTP inh | MT1-MMP txn act | TNAP act DEA | Smad3 inh
Oc1cccc(C=NC2CCCCC2)c1 | x | 64* | x | x | x
COc1ccc(S(=O)(=O)n2nnc3ccccc32)cc1OC | x | 4 | x | x | x
CCOC(=O)C1=C(C)NC2=C(C(=O)CCC2)C1c1ccc(Br)s1 (centres undefined) | x | 0 | x | x | x
COc1ccc(-c2cc(-c3ccccc3)n[nH]2)c(O)c1 | x | 5 | x | x | x
COc1cc2c(cc1NC(=O)c1ccc3c(c1)OCO3)oc1ccccc12 | 3 | 8 | 2.1* | 0.9 | 3
O=C1CCCC2=C1C1(O)C(=O)c3ccccc3C1(O)O2 (centres undefined) | -2 | -4 | 0.9 | 1.1 | 66*
COc1ccc(C)cc1NC(=O)C(=O)NCc1ccc(C)cc1 | x | -4 | x | x | x
O=C(CSc1nc2ccc(N3C(=O)c4ccccc4C3=O)cc2s1)Nc1ccc(F)cc1 | x | 0 | x | x | x
CC(=O)Nc1cc(-c2ccc(Cl)cc2)nn1Cc1ccc(Cl)cc1 | x | 9 | x | x | x
c1cnc2c(c1)ccc1cccnc12 | x | x | x | x | 10
Cc1ccccc1NC(=O)c1ccc(Br)o1 | x | -2 | x | x | x
O=C(Nc1cccc(Cl)c1)c1cccc(NC(=S)Nc2ccc(F)cc2)c1 | x | 104* | x | x | x
COc1cc(/C=C2\C(=O)NC(=O)N(c3ccc(F)cc3)C2=O)ccc1OCc1ccc(C(=O)O)cc1 | x | 2 | x | x | x
O=C(Nc1ccc(-c2nc3ccccc3[nH]2)cc1)c1cccc(Br)c1 | x | 102* | x | x | x
CCCCOc1cccc(C(=O)NCc2cccnc2)c1 | x | -3 | x | x | x
CCOc1ccccc1NC(=O)COc1ccc(C(C)(C)C)cc1 | x | -10 | x | x | x
O=C1NC(=S)N(c2ccccc2)C(=O)/C1=C/c1ccc(-c2ccc(Cl)c(C(=O)O)c2)o1 | x | 23 | x | x | x
Cc1noc(C)c1COc1ccc(C(=O)OCC(=O)Nc2ccc3c(c2)OCO3)cc1 | x | x | 1.2 | x | 5
CCOC(=O)C(=Cc1cc(OC)c(OC)cc1Br)C(=O)OCC | x | 3 | x | x | x
O=C(CC(C(=O)O)N1CCOCC1)c1ccccc1 (centres undefined) | x | 103* | x | x | x
COc1cccc(-c2nnc(SCC(N)=O)n2-c2ccc(Cl)cc2)c1 | 7 | -8 | 1 | 1 | -5
CC(=O)N(Cc1cc(=O)[nH]c2ccccc12)c1ccccc1 | 6 | 6 | 1.2 | 0.9 | 2
CCOc1cc(C(=O)Nc2ccc(F)cc2F)cc(OCC)c1OCC | x | 6 | x | x | x
N#Cc1cc2c(nc1SCC(N)=O)CCCCC2 | x | x | 1.4 | x | 10
Cc1csc(-c2cc3ccc(O)c(CN4CC5(C)CC4CC(C)(C)C5)c3oc2=O)n1 (centres undefined) | x | 76* | x | x | x
SMILES | E coli RNAP | HePTP inh | MT1-MMP txn act | TNAP act DEA | Smad3 inh
CSc1ccc(-c2nnn(Cc3ccccn3)n2)cc1 | 6 | 3 | 2* | 0.9 | 4
O=C(O)c1ccncc1.O=C(O)c1ccncc1.[Cl][Pt]([Cl])([Cl])[Cl] | x | x | x | x | 72*
O=C(CC1S/C(=N\N=C\c2ccccc2)NC1=O)Nc1ccc(C(=O)O)cc1 (centres undefined) | x | 104* | x | x | x
Oc1cccc(C=Nc2ccccc2O)c1 | x | -16 | x | x | x
CCCN1CCCc2cc(CN)ccc21 | x | 4 | 0.8 | 0.9 | 53*
O=C(O)CN1C(=O)/C(=C\c2cccc(Oc3ccccc3)c2)SC1=S | x | 2 | x | x | x
O=c1/c(=C/c2ccc(-c3ccc(Cl)cc3)o2)sc2nc3ccccc3n12 | x | -11 | x | x | x
NCCSS(=O)(=O)CCN | x | x | x | x | 62*
Ic1ccc2c(c1)N(c1ccccc1)c1cc(Nc3ccc4nc5ccc(I)cc5[n+](-c5ccccc5)c4c3)ccc1N2 | x | x | x | x | 90*
Cc1ccc(C(=O)O)cc1-n1c(C)ccc1C | x | 104* | x | x | x
O=C(Nc1cccc(OC(F)(F)F)c1)c1ccc(Br)o1 | -7 | -12 | 1.2 | 2.3* | 6
O=C(O)C1Nc2c(C(=O)N3CCCC3)cccc2C2C=CCC12 (centres undefined) | x | 94* | x | x | x

Source: PubChem
